This is part of a sample that, as a whole, favours compounds with a hit. Of some 83,000 tested, about 20% had one in any assay.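 48-hour exposure, single concentration, 96-well plates; percent growth endpoint where 0 means no net growth. Active: below 10.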 Active and inactive are the calls of the source.
Experiments:
Assay in all cases: NCI-60 one-dose screen, 48 h (100 = growth as untreated, 0 = no growth, -100 = all killed)
Conditions in all cases: 10 µM unless noted
[1] = test system: NCI-H226 lung
[2] = test system: NCI-H322M lung
[3] = test system: HOP-62 NSCLC
[4] = test system: NCI-H460 lung
[5] = test system: HOP-92 NSCLC
[6] = test system: NCI-H522 lung
[7] = test system: A549/ATCC NSCLC
[8] = test system: 786-0 renal
[9] = test system: COLO 205 colon
[10] = test system: DU-145 prostate
[11] = test system: K-562 leukemia
[12] = test system: MALME-3M melanoma
[13] = test system: MDA-MB-231 breast
[14] = test system: RXF 393 renal
[15] = test system: SF-268 CNS
[16] = test system: SF-295 CNS
[17] = test system: SF-539 CNS
[18] = test system: UACC-257 melanoma
[19] = test system: M14 melanoma
[20] = test system: HCT-15 colon

Measured: growth

Nc1c(C(=O)c2ccc(Br)cc2)oc2nc(-c3cnccn3)cc(-c3cccs3)c12
inactive: [1] 98.6% | [2] 103% | [3] 94% | [4] 97.2% | [5] 90.8% | [6] 98.8% | [7] 103% | [8] 102% | [9] 118% | [10] 107% | [11] 92.7% | [12] 102% | [13] 101% | [14] 96.6% | [15] 104% | [16] 99.6% | [17] 98.8% | [18] 103% | [19] 98.9% | [20] 97.7%

COc1cc(N=Cc2sc(Nc3nccs3)nc2O)cc(OC)c1OC
inactive: [1] 79.5% | [2] 74% | [3] 80.1% | [4] 69.9% | [5] 72.8% | [6] 93.6% | [7] 95.6% | [8] 96.6% | [9] 99.6% | [10] 93.3% | [11] 84.4% | [12] 79.2% | [13] 79.1% | [14] 99.5% | [15] 78.8% | [16] 69.9% | [17] 90.5% | [18] 92.6% | [19] 79.9% | [20] 71.4%

CN(C)CCCOc1c2ccc(Cl)cc2nc2c1oc1ccccc12
active: [1] -0.673% | [2] -13.1% | [3] 7.02% | [4] 7.64% | [5] -4.3% | [6] -39.6% | [8] 6.22% | [9] -59.3% | [10] 5.28% | [11] 0.751% | [12] -81.2% | [13] -7.6% | [14] -66% | [15] -9.41% | [16] -19.2% | [17] -58.9% | [18] -18.5% | [19] -84.2% | [20] -21.6%
inactive: [7] 10%

O=C(N/N=C/c1ccc([N+](=O)[O-])o1)c1[nH]c2ccc(Br)cc2c1-c1ccccc1
active: [4] -31.4% | [5] -4.17% | [6] -26.3% | [8] -5.08% | [9] 5.51% | [11] 3.51% | [13] -2.79% | [17] 4.34% | [19] -35.4% | [20] 9.3%
inactive: [1] 15.8% | [2] 41.2% | [3] 24.2% | [7] 21.6% | [10] 16.2% | [12] 23% | [14] 50.1% | [15] 24.8% | [16] 21.3% | [18] 37.5%

COc1ccc(/C=N/NC(=O)c2[nH]c3ccc(Br)cc3c2-c2ccccc2)s1
active: [4] 3.58% | [6] -30.1% | [9] -55.8% | [13] 3.89% | [17] 1.16% | [19] 6.17%
inactive: [1] 47.8% | [2] 50.8% | [3] 47.6% | [5] 52.1% | [7] 31.5% | [8] 11.4% | [10] 20.4% | [11] 10.8% | [12] 55.5% | [14] 80.9% | [15] 39.7% | [16] 15.6% | [18] 47% | [20] 12%

NC(=O)c1cc(-c2ccc3ncnc(N4CCc5cc(F)c(Cl)cc54)c3c2)cnc1N
inactive: [3] 27.9% | [4] 20% | [5] 15.8% | [6] 19.1% | [7] 16.9% | [8] 12.8% | [9] 54.8% | [10] 14.3% | [11] 35.2% | [12] 25.1% | [13] 34.5% | [15] 27.6% | [16] 25.3% | [18] 54.8% | [19] 38.3% | [20] 25.8%
active: [1] 9.39% | [2] -3.06% | [14] -17.5% | [17] -23.4%

CS(=O)(=O)c1ccc(-c2nc3ccccn3c2/C=N/Nc2nc(-c3ccc(Cl)cc3)cs2)cc1
inactive: [1] 108% | [2] 111% | [3] 109% | [4] 102% | [5] 96.4% | [6] 96.2% | [7] 98.2% | [8] 79.8% | [9] 112% | [10] 106% | [11] 78.6% | [12] 127% | [13] 106% | [14] 98.8% | [15] 110% | [16] 98.8% | [17] 105% | [18] 107% | [19] 107% | [20] 94.2%

COc1cccc(OC)c1-c1nnn(C)c1C(=S)N1CCN(c2ccc([N+](=O)[O-])cc2Cl)CC1
inactive: [1] 88.6% | [2] 82.6% | [3] 106% | [4] 101% | [5] 80.3% | [6] 93.6% | [7] 92.9% | [8] 92.1% | [9] 107% | [10] 100% | [11] 91.5% | [12] 89.2% | [13] 90.5% | [14] 82.4% | [15] 98.9% | [16] 89.9% | [17] 95.8% | [18] 108% | [19] 97% | [20] 89.6%

C=CCSc1ccc2c(c1)C(N1CCNCC1)=Nc1ccccc1O2
inactive: [1] 87.4% [8.25 µM] | [2] 85.6% [8.25 µM] | [3] 84.7% [8.25 µM] | [4] 85.7% [8.25 µM] | [5] 34.2% [8.25 µM] | [6] 74% [8.25 µM] | [7] 71.7% [8.25 µM] | [8] 60.4% [8.25 µM] | [10] 90.8% [8.25 µM] | [11] 29.3% [8.25 µM] | [12] 86.6% [8.25 µM] | [13] 77.8% [8.25 µM] | [14] 63% [8.25 µM] | [15] 74.8% [8.25 µM] | [16] 85.1% [8.25 µM] | [17] 74.1% [8.25 µM] | [18] 83% [8.25 µM] | [19] 83.4% [8.25 µM] | [20] 85.3% [8.25 µM]
active: [9] 7.69% [8.25 µM]

NC(=O)c1c(NC(=O)c2ccc(C3CCCCC3)cc2)sc2c1CCC(=O)C2
active: [5] -15.4% | [6] -2.16% | [9] -36.1% | [11] 3.87% | [14] -2.51% | [20] 4.53%
inactive: [1] 19.6% | [2] 97.8% | [3] 56.4% | [4] 15.8% | [7] 10.8% | [8] 26.3% | [10] 49.2% | [12] 13.2% | [13] 15.6% | [15] 33.1% | [16] 18.9% | [17] 14.9% | [18] 12.2% | [19] 18%

Cc1nc2cnc(N)c(C#Cc3cncc(C(=O)Nc4ccc(Cl)c(C(F)(F)F)c4)c3)c2nc1C
inactive: [1] 26.7% | [2] 64.9% | [3] 56.8% | [4] 53.8% | [6] 89.5% | [7] 56.6% | [8] 64.3% | [9] 28.5% | [10] 69.4% | [12] 39.9% | [15] 52.6% | [16] 88.5% | [18] 77.7% | [19] 29.9% | [20] 52.6%
active: [5] -23.9% | [11] -15% | [13] 7.63% | [14] -18% | [17] -12.9%

NS(=O)(=O)c1cccc(Nc2nc(SCC(=O)c3ccc(Cl)cc3)nc3ccccc23)c1
inactive: [1] 42.5% | [2] 81.5% | [3] 36.2% | [4] 48.4% | [5] 24.5% | [6] 59.4% | [7] 79.5% | [8] 74.4% | [9] 105% | [10] 78.3% | [11] 68.2% | [12] 66.4% | [13] 56% | [14] 72.2% | [15] 41.8% | [16] 71.8% | [17] 50.9% | [18] 95% | [19] 99.3% | [20] 88.8%

O=C(O)CCCCCN1C(=O)/C(=C/c2ccc(O)c(O)c2)SC1=S
inactive: [1] 106% | [2] 89.9% | [3] 110% | [4] 108% | [5] 139% | [6] 98% | [7] 113% | [8] 105% | [9] 125% | [10] 103% | [11] 100% | [12] 97.5% | [13] 91.8% | [14] 124% | [15] 103% | [16] 99.3% | [17] 96% | [18] 108% | [19] 106% | [20] 101%

CC(=NNc1ncnc2ccccc12)c1ccc(S(C)(=O)=O)cc1
inactive: [1] 96.8% | [2] 100% | [3] 95% | [4] 108% | [5] 95.1% | [6] 100% | [7] 111% | [8] 102% | [9] 113% | [10] 115% | [11] 96.9% | [12] 98.3% | [13] 93% | [14] 114% | [15] 108% | [16] 97.1% | [17] 97.6% | [18] 108% | [19] 92.5% | [20] 96.5%

C/C(=N/NC(N)=S)c1ccc(Nc2nc(SCC(C)C)nc(-c3ccc(F)cc3)c2C#N)cc1
active: [1] -16.9% | [3] -11.1% | [4] -62.2% | [5] -39.1% | [7] -2.25% | [8] 4.53% | [11] 4.78% | [14] -45.4% | [16] -69.8% | [17] -58.6%
inactive: [2] 31.4% | [6] 34.1% | [9] 16.8% | [10] 18.9% | [12] 24.9% | [13] 15% | [15] 25.3% | [18] 63.3% | [19] 28.3% | [20] 25.2%
